High-throughput results from PubChem BioAssay.
LASV entry inh – Lassa virus entry inhibition; Lassa virus pseudotype entry inhibition, cell reporter; Potency, µM (titrated, usually from 37.9 µM), without a hit: at the highest dose activity change, negative = inhibition, usual class: inhibitors; 1.2% of 300,000 active; calls by dose curve; tested in HEK293 cells; also: potency is read from the fitted curve at half-maximal effect; nearly all actives have a fitted effect of over 50% in size
HCMV inh – human cytomegalovirus inhibition | HFF cells, HCMV-luciferase reporter, 72 h; stronger effect = lower value | activity change, negative = inhibition, % at 57.5 µM | AID 1259415 | 4.5% of 410,000 active; in the data active = activity change below about -60%; inconclusive = no clear call, values can overlap the other calls; inactive = above about -39%
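Cell-based, HFFs, 1000 cells/well, 16 h 37C; cpds in DMSO + HCMV-luc, MOI 1 PFU/cell; 72 h 37C; OneGlo luminescence after 5 min RT; norm. to buffer vs Salinomycin 10uM.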
VACV mCherry inh – inhibitors of vaccinia virus infection (mCherry reporter signal) | Potency, µM (highest dose often 36.5 µM), for inactives: at the top dose activity change, negative = inhibition, hits mostly inhibitors | 0.63% of 310,000 active | Vaccinia virus mCherry reporter infection, fluorescence; calls by dose curve; tested in A549 cells; also: potency is read from the fitted curve at half-maximal effect; nearly all actives have a fitted effect of over 35% in size
VACV Venus inh – vaccinia inhibition (Venus reporter); Vaccinia virus Venus reporter expression, fluorescence; Potency, µM (doses to about 36.5 µM), without a hit: at the highest dose activity change, negative = inhibition, actives largely listed as inhibitors; 0.46% of 330,000 active; AID 720580; calls by dose curve; tested in A549 cells; also: potency is read from the fitted curve at half-maximal effect; nearly all actives have a fitted effect of over 30% in size
MARV entry inh – blocks Marburg virus binding to or entry into cells; Marburg virus pseudotyped entry inhibition, cell reporter; 1.8% of 300,000 active; Potency, µM (titrated, usually from 37.8 µM), for the others: top-dose activity change, negative = inhibition, actives largely listed as inhibitors; AID 540276; calls by dose curve; tested in HEK293 cells; also: potency is read from the fitted curve at half-maximal effect
FMDV inh – antivirals against foot and mouth disease virus; FMDV antiviral cell-based qHTS; Potency, µM (titrated, usually from 57.9 µM), inactives show top-dose activity change, negative = inhibition, actives largely listed as inhibitors; 1.2% of 410,000 active; calls by dose curve; tested in HEK293T cells; also: read-out not given here; potency is read from the fitted curve at half-maximal effect; nearly all actives have a fitted effect of over 45% in size
* = called active by the depositor; [ ] = another dose, or the depositor's remark. Only some compounds are listed: those with a hit (about 6.5% of all), similar ones and a draw of the others. % is scaled to controls: 0 for no effect and ±100 for the full control effect.

`COc1ccccc1N1CCN(C(=O)C2CCN(S(=O)(=O)c3cnc[nH]3)CC2)CC1` gave LASV entry inh 14%[46.1 µM], HCMV inh 20, VACV mCherry inh -4%, VACV Venus inh 0%, MARV entry inh 8%[46.1 µM] and FMDV inh -18%.
`CCCC1CC(C)(c2csc(Nc3ccc(OCC)cc3)n2)OC1=O` (configuration not stated) gave HCMV inh -89* and FMDV inh -21%.
For [N-]=[N+]=NC1C[C@H](n2ccc(=O)[nH]c2=O)O[C@@H]1CO (some centres not stated) the results were LASV entry inh -10%, HCMV inh -66*, VACV mCherry inh -10%, VACV Venus inh -7%, MARV entry inh -3% and FMDV inh -19%.
`O=C(O)c1cccc(N/N=C/c2ccc(F)c(F)c2)c1` gave LASV entry inh 4µM*, HCMV inh 33, VACV mCherry inh inactive, VACV Venus inh -1%, MARV entry inh inconclusive and FMDV inh -33%.
O=C(CNc1cccc(S(=O)(=O)N2CCCCC2)c1)Nc1ccc(C(F)(F)F)cc1 was read as HCMV inh -79*, VACV mCherry inh -23%, VACV Venus inh inconclusive and FMDV inh inconclusive.
CC1CCN(S(=O)(=O)c2ccc([N+](=O)[O-])cc2)CC1 was read as LASV entry inh -4%[46.1 µM], HCMV inh -6, VACV mCherry inh -15%, VACV Venus inh -8%, MARV entry inh inconclusive and FMDV inh -16%.
Screening O=C1[C@H]2[C@@H]3[C@@H](O)[C@H](O)CC(=NOCc4ccccc4)[C@@H]3CC[C@H]2C(=O)N1Cc1ccc2c(c1)OCO2 returned LASV entry inh inconclusive and MARV entry inh -17%[14.2 µM].
`CN=c1scc(-c2ccco2)n1/N=C/c1ccc(O)c(O)c1` gave LASV entry inh inconclusive, HCMV inh 68, VACV mCherry inh -25%, VACV Venus inh -26%, MARV entry inh inconclusive and FMDV inh 14µM*.
Screening O=C(NCC1CC1)[C@@H]1[C@@H](CO)[C@@H]2Cn3c(cccc3=O)[C@@H]2N1Cc1cccc(F)c1 returned HCMV inh -4.
`Cc1ccc2c(c1)-c1c(cnn1CC(=O)N1CCN(c3ccccc3F)CC1)CO2` gave HCMV inh -87*, VACV mCherry inh -16%, VACV Venus inh -11%, MARV entry inh -11%[46.1 µM] and FMDV inh -18%.
CCCCc1cc2c(cn1)=C(OC(=O)c1cccs1)C(C)(OC(=O)CC)C(=O)C=2 (configuration not stated) was read as MARV entry inh 28%[14.2 µM].
For Cn1c(NCc2ccccc2)nc2cnc(Nc3ccccc3Cl)cc21 the results were HCMV inh -9.
O=S(=O)(c1ccc(F)cc1)c1nc(-c2ccco2)oc1Nc1ccccc1 was read as LASV entry inh inconclusive, HCMV inh 6, MARV entry inh 11% and FMDV inh 54%.
For COc1ccc(S(=O)(=O)N(C)CC(=O)N2CCN(c3ccccc3)CC2)cc1 the results were HCMV inh -3, VACV mCherry inh -12%, VACV Venus inh -8%, MARV entry inh inconclusive and FMDV inh -20%.
Screening CCn1c(=O)n(-c2ccc(C)c(F)c2)c(=O)c2sc3ccccc3c21 returned LASV entry inh 0%[46.1 µM], HCMV inh -6, VACV mCherry inh -5%, VACV Venus inh -2%, MARV entry inh -3%[46.1 µM] and FMDV inh -9%.
For NC(=O)N/N=C/c1c(Sc2nnnn2-c2ccccc2)nc2ccccn2c1=O the results were HCMV inh -73* and FMDV inh inconclusive.
Screening Cc1ccc(C)c(CN2CCC(CNC(=O)Nc3ccc(Cl)cc3)CC2)c1 returned LASV entry inh -6%[46.1 µM], HCMV inh -23, VACV mCherry inh inactive, VACV Venus inh -13%, MARV entry inh inconclusive and FMDV inh 5%.
O=C(CSc1cnc2ccccc2n1)c1ccc(F)cc1 was read as LASV entry inh 5.8µM*, HCMV inh 3, MARV entry inh inconclusive and FMDV inh 18%.
